Assay results as given in the supplement of paper PMC7156485.
“And” between values parts separate entries of the source, which are not always exact repeats. Equal entries are not always repeated. ± gives the standard deviation of the averaged measurements.

Tests used:
Conditions in all cases: concentration: 10 µM; 24 h
[1] = tested on: HCC1569; test: cell number relative to DMSO (% of DMSO); higher = more cells (less growth inhibition / toxicity)
Outline: (§1)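 Six fields per well were imaged at ×10 after the cells were fixed in 3.7% formaldehyde and stained with a rabbit anti-H1.0 antibody, an AlexaFluor 647 secondary and DAPI. The HCC1569 and TDF cells had been plated at 800 per well in 384-well plates (RPMI, 10% FBS) and treated in triplicate with compounds at 10 µM for 24 h at 37 °C. The values are the median of replicates of H1.0 nuclear intensity or cell number, as percent of the plate control. Smoothing for positional effects was applied to HCC1569 data.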

[2] = tested on: TDF; test: as above
Outline: as §1

[3] = tested on: TDF; test: H1.0 immunofluorescence intensity relative to DMSO (% of DMSO); higher = stronger H1.0 induction, active = 120 or more
Outline: as §1

[4] = tested on: HCC1569; test: H1.0 immunofluorescence intensity relative to DMSO (% of DMSO); higher = stronger H1.0 induction, active = 140 or more
Outline: as §1
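For H1.0 immunofluorescence intensity relative to DMSO in this document: TDF is a line of transformed human dermal fibroblasts of mesenchymal origin.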
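For cell number relative to DMSO in this document: TDF denotes transformed human dermal fibroblasts of mesenchymal origin.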

SMILES | cell number [1] | cell number [2] | H1.0 immunofluorescence intensity [3] | H1.0 immunofluorescence intensity [4]
NS(=O)(=O)c1cc(C2(O)NC(=O)c3ccccc32)ccc1Cl (stereo unspecified) | 101 | 98.1 | 96.1 (inactive) | 104 (inactive)
CCCNCC(O)COc1ccccc1C(=O)CCc1ccccc1.Cl (stereo unspecified) [Propafenone hydrochloride] | 95.4 | 103 | 99.2 (inactive) | 102 (inactive)
Cc1c2oc3c(C)ccc(C(=O)NC4C(=O)NC(C(C)C)C(=O)N5CCCC5C(=O)N(C)CC(=O)N(C)C(C(C)C)C(=O)OC4C)c3nc-2c(C(=O)NC2C(=O)NC(C(C)C)C(=O)N3CCCC3C(=O)N(C)CC(=O)N(C)C(C(C)C)C(=O)OC2C)c(N)c1=O (stereo unspecified) [Actinomycin D] | 46.2 | 16.9 | 179 (active) | 175 (active)
O=C(OC12CC3CC(CC(C3)C1)C2)c1ccc(NCc2cc(O)ccc2O)cc1 [1-adamantyl 4-[(2,5-dihydroxybenzyl)amino]benzoate] | 8.48 | 62.1 | 120 (inactive) | 109 (inactive)
CC1(C)CC(NC(=O)C(=O)Nc2ccc(Cl)cc2)CC(C)(C)N1 | 104 | 107 | 91 (inactive) | 99.1 (inactive)
CCC1(O)C(=O)OCc2c1cc1n(c2=O)Cc2cc3c(CN(C)C)c(O)ccc3nc2-1.Cl (stereo unspecified) [Topotecan.HCl] | 65.7 | 17.1 | 154 (active) | 96.3 (inactive)
COC(=O)Nc1nc2ccc(C(=O)c3cccs3)cc2[nH]1 [Nocodazole] | 59.5 | 10.9 | 157 (active) | 136 (inactive)
CN1CCc2cccc3c2C1Cc1ccc(O)c(O)c1-3.Cl [(R)-(-)-Apomorphine.HCl] | 98.4 | 98.9 | 89.1 (inactive) | 103 (inactive)
CC(=O)OCC(=O)C1(O)CCC2C3CCC4=CC(=O)CCC4(C)C3C(=O)CC21C (stereo unspecified) [Cortisone 21-acetate] | 101 | 120 | 97.5 (inactive) | 89.1 (inactive)
O=C(O)c1ccc(SC2=NS(=O)(=O)c3ccccc32)cc1 [4-((1,1-dioxidobenzo[d]isothiazol-3-yl)thio)benzoic acid] | 100 | 107 | 93.5 (inactive) | 98.7 (inactive)
COC(=O)C1=C(C)NC(C)=C(C(=O)OC)C1c1ccccc1[N+](=O)[O-] [Nifedipine] | 99.06 ± 0.47 | 102 ± 7 | 94.7 (inactive) | 104 (inactive)
OCCN(CCO)c1nc(N2CCCCC2)c2nc(N(CCO)CCO)nc(N3CCCCC3)c2n1 [Dipyridamole] | 94.2 ± 1.5 | 104 ± 7.8 | 85.7 (inactive) | 98.9 (inactive)
CC1(COc2ccc(CC3SC(=O)NC3=O)cc2)CCCCC1 (stereo unspecified) [Ciglitazone] | 99.8 | 91.8 | 102 (inactive) | 96.6 (inactive)
O=c1c2ccccc2nc2n1CCc1c-2[nH]c2ccccc12 [Rutaecarpine] | 102 ± 6.6 | 103.4 ± 0.87 | 94.9 (inactive) | 102 (inactive)
CC(C)COCC(CN(Cc1ccccc1)c1ccccc1)N1CCCC1.Cl (stereo unspecified) [Bepridil hydrochloride] | 99.7 | 103 | 92.8 (inactive) | 88.7 (inactive)
CCCCCC(O)C=CC=CC=CC(O)CC=CCCCC(=O)O [8(S),15(S)-DIHETE all trans] | 103 | 96.5 | 92.4 (inactive) | 101 (inactive)
NS(=O)(=O)c1ccc2c(c1)C1C=CCC1C(c1ccc(Br)cc1)N2 (stereo unspecified) | 102 | 91.3 | 95.3 (inactive) | 114 (inactive)
CCCCCCCCCCCCCCC(=O)O [Pentadecanoic acid] | 99 | 92.6 | 105 (inactive) | 107 (inactive)
CC(C)(C#N)c1cc(Cn2cncn2)cc(C(C)(C)C#N)c1 [Anastrozole] | 102 | 101 | 99.4 (inactive) | 102 (inactive)
CC(C=CC1=C(C)CCCC1(C)C)=CC=CC(C)=CC(=O)O [Retinoic Acid] | 98.1 ± 2.9 | 109 ± 5.1 | 90.8 (inactive) | 121 (inactive)
O=C(NC(CO)C(O)c1ccc([N+](=O)[O-])cc1)C(Cl)Cl (stereo unspecified) [Chloramphenicol] | 100 | 92.2 | 93.1 (inactive) | 112 (inactive)
C=C1CCC(O)CC1=CC=C1CCCC2(C)C1CCC2C(C)CCCC(C)(C)O (stereo unspecified) [Calcifediol] | 97.4 | 104 | 99.9 (inactive) | 120 (inactive)
Cl.Cl.O=C(O)COCCN1CCN(C(c2ccccc2)c2ccc(Cl)cc2)CC1 (stereo unspecified) [Cetirizine 2HCl] | 98.9 | 102 | 94.3 (inactive) | 104 (inactive)
COc1ccc2c(c1)c(CC(=O)O)c(C)n2C(=O)c1ccccc1 [1-benzoyl-5-methoxy-2-methylindole-3-acetic acid] | 101 | 104 | 96.8 (inactive) | 93.1 (inactive)
CC(C)NCC(O)c1ccc(O)c(O)c1 (racemic) [DL-Isoproterenol] | 107 | 108 | 93.8 (inactive) | 101 (inactive)

SMILES | cell number [1] | cell number [2] | H1.0 immunofluorescence intensity [3] | H1.0 immunofluorescence intensity [4]
CCCCCCC=CCCCCCCCCCC(=O)O [11(Z)-Octadecenoic acid] | 99.8 | 101 | 112 (inactive) | 105 (inactive)
CCCCCCCCCCCCCCCC(O)C(N)CO (racemic) [DL-Dihydrosphingosine] | 103 | 101 | 96.2 (inactive) | 100 (inactive)
O=C(OC1CC2CC3CC(C1)N2CC3=O)c1c[nH]c2ccccc12 (stereo unspecified) [Dolasetron] | 99.1 | 84.3 | 102 (inactive) | 105 (inactive)
Nc1nc(=O)c2nc(Br)n(C3OC4COP(=O)([O-])OC4C3O)c2[nH]1.[Na+] (stereo unspecified) [8-Bromo-cGMP sodium] | 101 | 100 | 93.4 (inactive) | 92.8 (inactive)
COc1ccc(CN(CCN(C)C)c2ccccn2)cc1.O=C(O)C=CC(=O)O [Pyrilamine maleate] | 103 | 104 | 99.6 (inactive) | 100 (inactive)
COc1ccc(CCN(C)CCCC(C#N)(c2cc(OC)c(OC)c(OC)c2)C(C)C)cc1OC.Cl (racemic) | 96.5 | 109 | 89 (inactive) | 92.3 (inactive)
Cl.NC(N)=NCCNS(=O)(=O)c1cccc2cnccc12 [HA-1004 hydrochloride] | 103 | 116 | 87.2 (inactive) | 88.4 (inactive)
CCCCCC=CC=CC(O)CCCCCCCC(=O)O (racemic) | 103 | 96.8 | 103 (inactive) | 97 (inactive)
O=C1C(Cl)=C(N2C(=O)CCC2=O)C(=O)c2ccccc21 [MEK Inhibitor II] | 98.9 | 110 | 90.5 (inactive) | 121 (inactive)
Cc1ccccc1C(C(=O)NC1CCCCC1)N(C(=O)Cn1ccnc1C)c1cccc(F)c1 (stereo unspecified) | 94.3 | 106 | 95.3 (inactive) | 105 (inactive)
OCc1ccc(-c2nn(Cc3ccccc3)c3ccccc23)o1 | 102 | 106 | 98.9 (inactive) | 106 (inactive)
O=C(CCN1CCN(C(=O)OCc2cc(Cl)cc(Cl)c2)CC1)c1ccc2[nH]c(=O)oc2c1 | 70.5 | 104 | 87.1 (inactive) | 168 (active)
Cc1cc(NC(=O)CS(=O)(=O)c2cn(Cc3cc(Br)ccc3F)c3ccccc23)no1 | 82.5 | 99.6 | 90 (inactive) | 151 (active)
Cc1cccc(C(=O)NCN2CCN(c3ccccc3C#N)CC2)c1.O=C(O)C=CC(=O)O [PD 168,077 maleate] | 105 | 107 | 97.3 (inactive) | 99.3 (inactive)
CC(=O)O.O=C(NCC1CCCCN1)c1cc(OCC(F)(F)F)ccc1OCC(F)(F)F (stereo unspecified) [Flecainide acetate] | 102 ± 3.6 | 101 ± 1.2 | 91.5 (inactive) | 107 (inactive)
Cc1ccc(=O)n(-c2ccccc2)c1 [Pirfenidone] | 102 | 103 | 90.3 (inactive) | 92.5 (inactive)
CC12CCc3occc3C1CCC13CC(=O)C(CCC12)C3 (stereo unspecified) [16-Oxocafestol] | 101 | 97.5 | 97.4 (inactive) | 98.5 (inactive)
CCCCCCCCCCCCCCCCCCCC(=O)O [Eicosanoic acid] | 99.8 | 102 | 102 (inactive) | 101 (inactive)
CCCCCCCCCCCC=CCCCCCC(=O)O [7(E)-Nonadecenoic acid] | 98.7 | 104 | 96.9 (inactive) | 94.3 (inactive)
O=c1[nH]nc(Sc2ncc([N+](=O)[O-])s2)n1-c1ccc2c(c1)OCCO2 | 58.3 and 32.2 | 90.9 and 81.2 | 103 (inactive) and 102 (inactive) | 137 (inactive) and 134 (inactive)
CC(C(=O)O)c1cccc(Oc2ccccc2)c1 (stereo unspecified) [Fenoprofen] | 102 | 101 | 94.2 (inactive) | 120 (inactive)
CCC=CCC=CCC=CCC=CCC=CCCCC(=O)O [Eicosapentaenoic acid] | 106 ± 9.9 | 103.8 ± 0.71 | 103 (inactive) | 99.1 (inactive)
CC(=O)OCC(=O)C1(O)CCC2C3CCC4=CC(=O)CCC4(C)C3C(O)CC21C (stereo unspecified) [Hydrocortisone 21-acetate] | 99.8 | 104 | 78 (inactive) | 109 (inactive)
CCN(CC)CC(=O)Nc1c(C)cccc1C.Cl.O [Lidocaine.HCl.H2O] | 99 | 99.8 | 89.5 (inactive) | 103 (inactive)
